Experimental data as given in PubChem BioAssay (EPA / NIEHS).
Inconclusive results are not listed. Active and inactive are the calls of the source. The calls were made as follows: active = hit-call score of the fitted dose curve at least 0.9, where 1 is the maximum; inconclusive = response in the unintended direction; inactive = score below 0.9.

How the values were obtained:
[1] = target: Estrogen receptor (Homo sapiens) (UniProt P03372); test: OT_ER_ERaERa_1440: Odyssey Thera (OT) 24-hour HEK293T Protein-Complementation Assay for Estrogen Receptor-alpha/-alpha Homodimer (AID 2283349);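 also: hits raise fluorescence above DMSO for agonists and antagonists alike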
Sequence of Estrogen receptor (Homo sapiens) (P03372 whole entry, looked up, the tested form may be a part): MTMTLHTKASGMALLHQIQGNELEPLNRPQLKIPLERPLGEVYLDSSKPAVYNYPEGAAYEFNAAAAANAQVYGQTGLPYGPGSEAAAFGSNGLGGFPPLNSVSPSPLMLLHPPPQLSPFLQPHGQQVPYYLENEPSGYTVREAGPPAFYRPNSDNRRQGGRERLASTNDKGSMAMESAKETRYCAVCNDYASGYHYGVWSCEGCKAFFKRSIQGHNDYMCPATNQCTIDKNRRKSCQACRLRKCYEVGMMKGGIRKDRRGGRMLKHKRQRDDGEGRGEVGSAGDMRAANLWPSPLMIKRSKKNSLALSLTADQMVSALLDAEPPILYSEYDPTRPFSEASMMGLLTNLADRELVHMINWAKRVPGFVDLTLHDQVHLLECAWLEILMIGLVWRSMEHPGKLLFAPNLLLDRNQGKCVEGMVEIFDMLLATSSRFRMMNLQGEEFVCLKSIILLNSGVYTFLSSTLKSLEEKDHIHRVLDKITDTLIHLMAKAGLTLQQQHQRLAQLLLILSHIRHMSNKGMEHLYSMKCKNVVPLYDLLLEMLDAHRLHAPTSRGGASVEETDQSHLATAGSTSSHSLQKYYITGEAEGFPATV
Outline: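 Readout is the rise in mean fluorescence from reporter fragment complementation when ERα LBD (aa 310-547) units dimerize in HEK293T cells. Measured 24 h after dosing and analysed as increase over DMSO control.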

[2] = target: Estrogen receptor (Homo sapiens) (UniProt P03372); test: OT_ER_ERaERa_0480: Odyssey Thera (OT) 8-hour HEK293T Protein-Complementation Assay for Estrogen Receptor-alpha/-alpha Homodimer (AID 2283351);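 also: rise in fluorescence from reassembled reporter fragments on ERα LBD homodimer in nucleus or whole cell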
Outline: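 HEK293T, stable ERα LBD (aa 310-547) PCA homodimer; 8 h compound exposure; fluorescence intensity, laser scanning cytometer; positive fitting direction, DMSO baseline.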

[3] = target: human Peripheral-type Benzodiazepine Receptor (PBR), TSPO (gene 706) (UniProt P30536); test: NVS_MP_hPBR: NovaScreen (NVS) Membrane Protein Assay for human Peripheral-type Benzodiazepine Receptor (PBR) (AID 2283331);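 also: hits reduce radioligand binding relative to DMSO baseline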
Sequence of human Peripheral-type Benzodiazepine Receptor (PBR), TSPO (gene 706) (P30536 whole entry, looked up): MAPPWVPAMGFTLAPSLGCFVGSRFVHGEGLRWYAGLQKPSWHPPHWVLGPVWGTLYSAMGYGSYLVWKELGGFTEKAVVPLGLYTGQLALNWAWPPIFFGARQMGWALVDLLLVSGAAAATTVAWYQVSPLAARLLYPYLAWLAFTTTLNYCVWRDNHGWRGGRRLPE
Outline: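 Human colonic cell membranes were incubated with test chemical for 1 hour; radioligand binding was measured by filter-based scintillation counting. Primary screen ran in duplicate at 25 uM, with actives followed in concentration series; loss of signal versus DMSO baseline.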

[4] = target: bovine Estrogen Receptor (ER), ESR1 (gene 407238) (UniProt P49884); test: NVS_NR_bER: NovaScreen (NVS) Nuclear Receptor Binding Assay for bovine Estrogen Receptor (ER) (AID 2283345);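 also: actives lower the bound radioligand count which means they displace the ER ligand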
Sequence of bovine Estrogen Receptor (ER), ESR1 (gene 407238) (P49884 whole entry, looked up): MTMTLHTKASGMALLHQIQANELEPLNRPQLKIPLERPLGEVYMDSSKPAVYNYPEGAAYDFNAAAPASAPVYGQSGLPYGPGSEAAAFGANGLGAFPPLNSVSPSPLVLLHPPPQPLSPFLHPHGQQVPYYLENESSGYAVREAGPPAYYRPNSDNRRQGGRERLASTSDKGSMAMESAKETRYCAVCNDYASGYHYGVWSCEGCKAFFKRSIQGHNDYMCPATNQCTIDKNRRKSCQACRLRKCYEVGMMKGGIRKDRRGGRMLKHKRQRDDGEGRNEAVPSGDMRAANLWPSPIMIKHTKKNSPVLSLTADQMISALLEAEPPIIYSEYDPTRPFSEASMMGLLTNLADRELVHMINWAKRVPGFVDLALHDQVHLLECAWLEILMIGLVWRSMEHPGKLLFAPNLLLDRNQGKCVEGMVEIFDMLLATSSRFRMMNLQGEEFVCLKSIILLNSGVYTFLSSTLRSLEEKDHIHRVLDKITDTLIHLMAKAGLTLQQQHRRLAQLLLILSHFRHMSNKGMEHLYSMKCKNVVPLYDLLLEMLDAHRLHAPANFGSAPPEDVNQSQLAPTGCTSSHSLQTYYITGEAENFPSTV
Outline: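 Cell-free radioligand binding with bovine uterine membrane extracts, read 18 hours after dosing by scintillation counting. Loss of signal versus DMSO baseline indicates displacement. Primary screen run in duplicate at 25 uM, actives followed in concentration series.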

[5] = target: Androgen Receptor/SRC-1 Co-activator, AR (gene 367) (UniProt P10275); test: OT_AR_ARSRC1_0960: Odyssey Thera (OT) 16-hour HEK293T Protein-Complementation Assay for Androgen Receptor/SRC-1 Co-activator (AID 2283353);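 also: actives raise the signal above DMSO so potency reflects increased AR and SRC-1 complex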
Sequence of Androgen Receptor/SRC-1 Co-activator, AR (gene 367) (P10275 whole entry, looked up, the tested form may be a part): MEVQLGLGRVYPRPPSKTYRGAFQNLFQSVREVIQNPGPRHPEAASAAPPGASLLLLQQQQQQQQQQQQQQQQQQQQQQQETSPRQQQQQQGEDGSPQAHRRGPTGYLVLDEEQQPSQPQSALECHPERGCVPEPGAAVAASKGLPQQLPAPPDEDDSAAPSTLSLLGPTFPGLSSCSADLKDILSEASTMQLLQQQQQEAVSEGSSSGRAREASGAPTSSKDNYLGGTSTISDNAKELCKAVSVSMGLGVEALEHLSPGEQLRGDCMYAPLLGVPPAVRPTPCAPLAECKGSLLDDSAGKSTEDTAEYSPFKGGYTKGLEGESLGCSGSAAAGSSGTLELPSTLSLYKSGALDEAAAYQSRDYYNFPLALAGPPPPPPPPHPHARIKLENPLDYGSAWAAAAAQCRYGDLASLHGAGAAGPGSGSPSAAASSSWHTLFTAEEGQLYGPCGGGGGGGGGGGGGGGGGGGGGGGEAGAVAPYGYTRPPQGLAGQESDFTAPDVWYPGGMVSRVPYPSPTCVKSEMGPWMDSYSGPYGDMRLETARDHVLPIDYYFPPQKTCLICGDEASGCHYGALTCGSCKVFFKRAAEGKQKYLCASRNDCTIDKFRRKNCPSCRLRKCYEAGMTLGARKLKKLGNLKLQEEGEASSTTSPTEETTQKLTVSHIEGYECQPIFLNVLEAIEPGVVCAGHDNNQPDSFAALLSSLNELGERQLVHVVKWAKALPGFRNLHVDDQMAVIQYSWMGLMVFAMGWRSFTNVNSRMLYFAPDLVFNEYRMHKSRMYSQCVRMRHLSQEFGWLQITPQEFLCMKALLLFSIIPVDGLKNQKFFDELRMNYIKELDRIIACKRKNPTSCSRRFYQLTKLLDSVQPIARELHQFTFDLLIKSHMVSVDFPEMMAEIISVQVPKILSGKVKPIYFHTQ
Outline: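 Split-Venus PCA, AR/SRC-1 fusions, stable HEK293T; 16 h compound exposure; imaged at 488 and 635 nm; N/C ratio (488 nm channel), min 400 cells/image; positive-direction fit, DMSO baseline.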

[6] = target: Androgen Receptor/SRC-1 Co-activator, AR (gene 367) (UniProt P10275); test: OT_AR_ARSRC1_0480: Odyssey Thera (OT) 8-hour HEK293T Protein-Complementation Assay for Androgen Receptor/SRC-1 Co-activator (AID 2283354);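 also: hits raise the complementation signal above DMSO so AC50 marks enhancers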
Outline: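 HEK293T cells stably expressing AR and SRC-1 fused to split Venus YFP fragments via (Gly4Ser)2 linkers were read 8 h after compound dosing. Complementation was imaged at 488 and 635nm, and nuclear/cytoplasmic fluorescence ratio (488nm) was taken over ≥400 cells; gain-of-signal versus DMSO.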

[7] = target: Estrogen receptor beta (Homo sapiens) (UniProt Q92731); test: OT_ER_ERbERb_0480: Odyssey Thera (OT) 8-hour HEK293T Protein-Complementation Assay for Estrogen Receptor-beta/-beta Homodimer (AID 2283357);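 also: active means signal gain over DMSO baseline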
Sequence of Estrogen receptor beta (Homo sapiens) (Q92731 whole entry, looked up, the tested form may be a part): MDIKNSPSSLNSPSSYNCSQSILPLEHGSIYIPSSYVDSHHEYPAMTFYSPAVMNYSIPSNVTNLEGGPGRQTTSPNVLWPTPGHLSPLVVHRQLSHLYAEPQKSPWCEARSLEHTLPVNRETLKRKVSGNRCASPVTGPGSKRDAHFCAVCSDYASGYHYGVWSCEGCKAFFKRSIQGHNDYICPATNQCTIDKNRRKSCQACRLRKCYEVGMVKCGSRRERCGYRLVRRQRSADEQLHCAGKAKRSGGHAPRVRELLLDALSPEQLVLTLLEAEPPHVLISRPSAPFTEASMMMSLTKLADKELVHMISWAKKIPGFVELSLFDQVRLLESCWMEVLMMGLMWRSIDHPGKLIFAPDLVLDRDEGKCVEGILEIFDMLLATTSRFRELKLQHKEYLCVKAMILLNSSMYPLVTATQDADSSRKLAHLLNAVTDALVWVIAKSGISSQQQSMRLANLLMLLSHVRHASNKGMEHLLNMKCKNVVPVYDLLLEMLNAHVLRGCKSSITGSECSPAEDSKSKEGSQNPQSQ
Outline: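 Readout: increase in mean fluorescence intensity (nucleus for agonists; nucleus plus cytoplasm for antagonists) relative to DMSO, from a reporter-fragment complementation of human ER-beta LBD homodimer in HEK293T cells dosed 8 hours.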

[8] = target: Retinoic acid receptor alpha (Homo sapiens) (UniProt P10276); test: NVS_NR_hRAR_Antagonist: NovaScreen (NVS) Nuclear Receptor Binding Assay for human Retinoic Acid Alpha Receptor Antagonism (RAR) (AID 2283358)
Outline: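 Cell-free TR-FRET binding assay on extracted receptor protein, run in antagonist mode; signal read 2 hours after chemical dosing. Loss of signal was fitted relative to DMSO baseline. Screened at 25 uM in duplicate, actives followed up in concentration series.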

[9] = target: Estrogen receptor (Homo sapiens) (UniProt P03372); test: NVS_NR_hER: NovaScreen (NVS) Nuclear Receptor Binding Assay for human Estrogen Receptor (ER) (AID 2283348)
Outline: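 Cell-free radioligand binding with protein extracted from MCF7 cells; scintillation counting 18 hours after dosing. Loss of signal versus DMSO baseline read as displacement; primary single-concentration screen at 25 uM in duplicate, actives retested in concentration series.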

[10] = target: T1, Estrogen receptor (Homo sapiens) + Estrogen receptor beta (Homo sapiens) (UniProt P03372+Q92731); test: OT_ER_ERaERb_0480: Odyssey Thera (OT) 8-hour HEK293T Protein-Complementation Assay for Estrogen Receptor-alpha/-beta Heterodimer (AID 2283352)
T1 sequence (P03372 whole entry, looked up, the tested form may be a part): as the sequence (P03372 whole entry, looked up, the tested form may be a part) above
T1 sequence (Q92731 whole entry, looked up, the tested form may be a part): as the sequence (Q92731 whole entry, looked up, the tested form may be a part) above
Outline: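 HEK293T cells expressing ER-alpha/ER-beta LBD fusions to complementary reporter fragments were dosed with compound for 8 hours. Heterodimer formation was read as increased nuclear (agonist) or nuclear plus cytoplasmic (antagonist) mean fluorescence intensity versus DMSO vehicle.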

[11] = target: T1, Estrogen receptor (Homo sapiens) + Estrogen receptor beta (Homo sapiens); test: OT_ER_ERaERb_1440: Odyssey Thera (OT) 24-hour HEK293T Protein-Complementation Assay for Estrogen Receptor-alpha/-beta Homodimer (AID 2283356);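 also: heteromer of ER alpha and ER beta binding domains; hits raise reporter fluorescence and both agonists and antagonists give an increase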
Outline: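 HEK293T cells stably expressing a PCA pair of ERα LBD (aa 310-547) and ERβ LBD (aa 263-489) were dosed for 24 h. Fluorescence intensity increase versus DMSO vehicle was fitted as gain-of-signal.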

[12] = target: human Androgen Receptor (AR), AR (gene 367) (UniProt P10275); test: NVS_NR_hAR: NovaScreen (NVS) Nuclear Receptor Binding Assay for human Androgen Receptor (AR) (AID 2283332)
Sequence of human Androgen Receptor (AR), AR (gene 367) (P10275 whole entry, looked up): as the sequence (P10275 whole entry, looked up, the tested form may be a part) above
Outline: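 Actives from a duplicate 25 uM single-point screen went on to concentration series. Read-out after 20 h was scintillation counting of displaced radioligand in LnCAP extract, with DMSO as baseline.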

[13] = target: chimpanzee Androgen Receptor (AR), AR (gene 747460) (UniProt O97775); test: NVS_NR_cAR: NovaScreen (NVS) Nuclear Receptor Binding Assay for chimpanzee Androgen Receptor (AR) (AID 2283346);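 also: radioligand displacement from AR measured by scintillation counting in a cell-free assay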
Outline: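 Cell-free radioligand displacement using receptor protein extracted from Sf9/Sf21 cells; bound radioligand measured by scintillation counting 72 hours after chemical dosing. Loss of signal versus DMSO baseline indicates binding; primary screen single-concentration in duplicate at 25 uM, actives followed in concentration series.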

[14] = target: rat Thyrotropin Releasing Hormone Receptor (TRH), Trhr (gene 25570) (UniProt Q01717); test: NVS_GPCR_rTRH: NovaScreen (NVS) G Protein-Coupled Receptor Assay for rat Thyrotropin Releasing Hormone Receptor (TRH) (AID 2283329);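 also: hit means lower bound tracer signal versus DMSO baseline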
Outline: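 Rat forebrain membranes; radioligand displacement at TRH receptor by filter-based scintillation counting, read 4 h after dosing. Duplicate single-point screen at 25 uM, actives rerun in concentration series; loss of signal relative to DMSO.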

`N#Cc1ccccc1O` was tested. Which outcome [1] did it give?
Its outcome is “inactive”.

What about the outcome [2] of the same compound?
Its outcome is “inactive”.

What does the source list for `CCCCCCCCCCCCC[N+](C)(C)Cc1ccccc1`?
AC50 [3]: 25.5 µM (active); outcome [4]: inactive; outcome [1]: inactive; outcome [2]: inactive; AC50 [5]: 14.7 µM (active); AC50 [6]: 14.6 µM (active); outcome [7]: inactive; AC50 [8]: 9.07 µM (active)

What does the source list for `CC(C)OC=O`?
outcome [1]: inactive; outcome [2]: inactive

What does the source list for `CC(C)(C)C(=O)C1C(=O)c2ccccc2C1=O`?
outcome [4]: inactive; outcome [9]: inactive

Which results are given for `CCCCCCCCCc1ccc(OCCO)cc1`?
AC50 [3]: 2.84 µM (active); outcome [4]: inactive; outcome [9]: inactive; AC50 [1]: 19.7 µM (active); outcome [2]: inactive; AC50 [10]: 4.81 µM (active); AC50 [5]: 20 µM (active); AC50 [6]: 25.4 µM (active); AC50 [11]: 4.94 µM (active); AC50 [7]: 4.92 µM (active)

Which results are given for `O=C1c2c(O)ccc(Nc3ccc(CCO)cc3)c2C(=O)c2c([N+](=O)[O-])ccc(O)c21`?
AC50 [3]: 9.9 µM (active); AC50 [12]: 13.8 µM (active); outcome [13]: inactive

What does the source list for `CCOC(=O)C1CC(=O)C(=C(O)C2CC2)C(=O)C1` (stereo not given)?
outcome [1]: inactive; outcome [2]: inactive; outcome [11]: inactive

Which AC50 [3] does the source give for `O=C=Nc1cccc2c(N=C=O)cccc12` here?
Its AC50 is 0.353 µM (active).

For `Cc1ccc(S(=O)(=O)C(I)I)cc1`, which AC50 [3] is on record?
The AC50 was 23.2 µM (active).

How did the outcome [1] turn out when `OCC1CCCO1` (stereo not given) was run?
The outcome was “inactive”.

What about the outcome [2] of the same compound?
Its outcome is “inactive”.

And the outcome [10]?
The outcome was “inactive”.

And the outcome [5]?
The outcome was “inactive”.

What about the outcome [11] of the same compound?
The outcome was “inactive”.

And the outcome [7]?
Its outcome is “inactive”.

How did the AC50 [3] turn out when `CC(C)Nc1ccc(NC(C)C)c2c1C(=O)c1ccccc1C2=O` was run?
The AC50 was 3.66 µM (active).

What about the outcome [1] of the same compound?
Its outcome is “inactive”.

And the outcome [2]?
The outcome was “inactive”.

What about the outcome [11] of the same compound?
Its outcome is “inactive”.

What about the outcome [7] of the same compound?
The outcome was “inactive”.

Which results are given for `Cc1ccc([N+](=O)[O-])c(C)c1`?
outcome [14]: inactive; outcome [1]: inactive; outcome [2]: inactive

With `Cc1ccc(O)c(-n2nc3ccccc3n2)c1` as the compound, how does the outcome [9] read?
Its outcome is “inactive”.

What about the outcome [1] of the same compound?
Its outcome is “inactive”.

What about the outcome [2] of the same compound?
The outcome was “inactive”.

And the outcome [10]?
The outcome was “inactive”.

What about the outcome [11] of the same compound?
Its outcome is “inactive”.

And the outcome [7]?
The outcome was “inactive”.

Which outcome [1] does the source give for `CC(C)(C)c1cc(CCC(=O)OCC(COC(=O)CCc2cc(C(C)(C)C)c(O)c(C(C)(C)C)c2)(COC(=O)CCc2cc(C(C)(C)C)c(O)c(C(C)(C)C)c2)COC(=O)CCc2cc(C(C)(C)C)c(O)c(C(C)(C)C)c2)cc(C(C)(C)C)c1O` here?
The outcome was “inactive”.

What about the outcome [11] of the same compound?
Its outcome is “inactive”.

What about the outcome [7] of the same compound?
Its outcome is “inactive”.
